Data as given in PubChem BioAssay.
Active and inactive are the calls of the source.

test system: not listed separately; test: Plasmodium falciparum growth inhibition, primary screen, strain 3D7, DAPI fluorescence, 100 nL (AID 1184);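 note: parasites grown inside human red blood cells in medium with human serum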; settings: P. falciparum 3D7 growth, 3 d, higher = more signal

Row | SMILES | z-score
1 | COC(=O)CC=C[C@@H](C)[C@@H]1C=C[C@H](O)[C@@H](CO)O1 | 0.247
2 | C#CCCCON=C1C[C@@H](O)[C@@H](O)[C@@H]2[C@@H]3C(=O)N(CC)C(=O)[C@@H]3CC[C@@H]12 | -0.0961
3 | COc1cccc([C@H]2Oc3ccc(OC)cc3C(=NO[C@@H]3O[C@H](COC(C)=O)[C@@H](OC(C)=O)[C@H](OC(C)=O)[C@H]3OC(C)=O)[C@@H]2O)c1 | 0.956
4 | COc1ccc(O[C@H]2C=C[C@@H](c3ccccc3)O[C@@H]2CON=C(C)CCN2CCc3nc(-c4ccccc4)c(-c4ccccc4)cc3C2)cc1 | -0.553
5 | C[C@@H]1NC(=O)[C@@H](C)COC(=O)[C@H](C)NC(=O)[C@@H](C)COC1=O | -1.46
6 | Cn1c(=O)n2n(c1=O)[C@H]1[C@H](O)[C@@H]3O[C@@H]3C(=NOCc3ccccc3)[C@H]1CC2 | 0.769
7 | C[C@@H](ON=C1[C@H]2CCn3c(=O)n(-c4ccccc4)c(=O)n3[C@H]2[C@H](O)[C@@H]2O[C@H]12)c1cn([C@@H]2COC[C@H]2O)nn1 | 0.0979

biological target: Homeobox protein Hox-A13 (Mus musculus) (UniProt Q62424); test: inhibitors of HoxA13-DNA binding, primary screen, biochemical, fluorescence polarization, labeled oligonucleotide (AID 1185); settings: 15 min, higher = more signal, called active from +8 up or from −8 down
Sequence (Q62424 whole entry, looked up): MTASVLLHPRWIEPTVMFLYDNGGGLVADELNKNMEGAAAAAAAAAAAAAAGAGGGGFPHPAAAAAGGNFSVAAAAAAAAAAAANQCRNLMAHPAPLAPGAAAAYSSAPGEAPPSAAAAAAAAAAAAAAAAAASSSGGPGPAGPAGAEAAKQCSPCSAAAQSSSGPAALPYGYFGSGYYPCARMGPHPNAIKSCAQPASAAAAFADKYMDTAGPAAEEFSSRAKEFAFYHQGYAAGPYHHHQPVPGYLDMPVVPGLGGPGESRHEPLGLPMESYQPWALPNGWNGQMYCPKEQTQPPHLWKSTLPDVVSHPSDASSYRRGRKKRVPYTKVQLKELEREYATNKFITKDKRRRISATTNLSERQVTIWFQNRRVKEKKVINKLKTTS

Row | SMILES | z-score
8 | CCCCC#C[C@@H]1C=C[C@H](Oc2cc(OC)c(OC)c(OC)c2)[C@@H](COC(=O)OCC)O1 | -5.07 (inactive)
9 | C=COC[C@@H]1CN2[C@@H](CC[C@@H](C)[C@@H]2c2ccc(Br)cc2)C(=O)O1 | -2.54 (inactive)
10 | CCN1C(=O)[C@H]2[C@H]3[C@H](O)[C@H](O)CC(=NOCC(C)C)[C@@H]3CC[C@H]2C1=O | -1.62 (inactive)
11 | COC(=O)CC=C[C@@H](C)[C@@H](C=NOCC[C@@H]1C=C[C@H](OC(C)=O)[C@@H](COC(C)=O)O1)OC | -1.14 (inactive)
12 | Cc1ccc(S(=O)(=O)NC(CCc2ccccc2)CC(=O)C(C)(C)C)cc1 (stereo not drawn) | -3.68 (inactive)
13 | CC(CCN1CCc2nc(-c3ccccc3)c(-c3ccccc3)cc2C1)=NOC[C@@H](O)COCc1ccco1 | -5.11 (inactive)
14 | O=C1[C@H]2[C@H]3[C@H](O)[C@H](O)CC(=NOC[C@@H](O)COCc4ccco4)[C@@H]3CC[C@H]2C(=O)N1C[C@@H]1CCCO1 | 0.515 (inactive)
15 | COc1ccc(O[C@H]2C=C[C@@H](c3ccccc3)O[C@@H]2CON=CC[C@@H]2C=C[C@H](OC(C)=O)[C@@H](COC(C)=O)O2)cc1 | -4.06 (inactive)
16 | CCOC(=O)[C@H](Cc1ccccc1)NC(=O)CCC1CC(OC(=O)NCCc2ccc(F)cc2)CC2(CCCC(COC(=O)NCCc3ccc(Cl)cc3)O2)O1 (stereo partly drawn) | -3.08 (inactive)
17 | CCN1C(=O)[C@H]2[C@H]3[C@H](O)[C@H](O)CC(=NO[C@@H](C)c4cn([C@H](CO)Cc5ccccc5)nn4)[C@@H]3CC[C@H]2C1=O | -2.02 (inactive)
18 | COc1ccc(COC(=O)NN=C2C[C@@H](O)[C@@H](O)[C@@H]3[C@@H]4C(=O)N(C5CCCCC5)C(=O)[C@@H]4CC[C@H]23)cc1 | -5.48 (inactive)
19 | O=C1C=C[C@@H](O)[C@@H]2[C@@H]3C(=O)N(C[C@@H]4CCCO4)C(=O)[C@@H]3CC[C@@H]12 | 0.112 (inactive)
20 | CCOC(=O)[C@H](CC(C)C)NC(=O)CCC1CC(OC(=O)NCc2ccc3c(c2)OCO3)CC2(CCCC(COC(=O)NCc3cccc(C(F)(F)F)c3)O2)O1 (stereo partly drawn) | -1.71 (inactive)
21 | CCOC(=O)[C@H](Cc1ccccc1)NC(=O)CCC1CC(OC(=O)NCc2cccc3ccccc23)CC2(CCCC(COC(=O)NCc3ccccc3)O2)O1 (stereo partly drawn) | -1.5 (inactive)
22 | CCOC(=O)NN=C1C[C@@H](O)[C@@H](O)[C@@H]2[C@@H]3C(=O)N(C(C)(C)C)C(=O)[C@@H]3CC[C@H]12 | 0.772 (inactive)
23 | CCOC(=O)[C@H](Cc1ccccc1)NC(=O)CCC1CC(OC(=O)NCCc2ccc(F)cc2)CC2(CCCC(COC(=O)NCCOC)O2)O1 (stereo partly drawn) | -6.28 (inactive)
24 | C#CCCCON=C1C[C@@H](O)[C@@H](O)[C@@H]2[C@@H]3C(=O)N(c4cccc(Oc5ccccc5)c4)C(=O)[C@@H]3CC[C@H]12 | 0.303 (inactive)
25 | CC(C)=CCCC(C)=CCON=C1C[C@@H](O)[C@@H](O)[C@@H]2[C@@H]3C(=O)N(C4CCCCC4)C(=O)[C@@H]3CC[C@@H]12 | -2.99 (inactive)

Row | SMILES | z-score
26 | COC(=O)[C@@H]1CC[C@H](C)[C@@H](c2ccc(C)cc2)N1C(=O)c1ccc(C=NO[C@H](C)c2cn([C@@H]3COC[C@H]3O)nn2)cc1 | -6.19 (inactive)
27 | COC(=O)[C@H](C)NC(=O)CCC1CC(OC(=O)NCCc2ccc(F)cc2)CC2(CCCC(COC(=O)NCCC(C)C)O2)O1 (stereo partly drawn) | -6.77 (inactive)
28 | CCCNC(=O)OC[C@H]1O[C@H](c2ccccc2)C=C[C@@H]1Oc1ccc(OC)cc1 | -1.63 (inactive)
29 | COCOc1ccc(Br)cc1C(=O)[C@@H]1O[C@H]1c1cccc(OC)c1 | -1.99 (inactive)
30 | COc1ccc(O[C@@H]2[C@H](O)CO[C@H]2C=Cc2ccccc2)cc1 | -1.16 (inactive)
31 | CC(=O)OC[C@H]1O[C@H](CC=NO[C@H](C)c2cn([C@H](CO)Cc3ccccc3)nn2)C=C[C@@H]1OC(C)=O | -1.83 (inactive)
32 | CCOC(=O)[C@H](CC(C)C)NC(=O)CCC1CC(OC(=O)NCc2cccc3ccccc23)CC2(CCCC(COC(=O)NCCOc3ccccc3)O2)O1 (stereo partly drawn) | -3.36 (inactive)
33 | C#CCCCON=C1C[C@@H](O)[C@@H](O)[C@@H]2[C@@H]3C(=O)N(c4ccc(F)cc4F)C(=O)[C@@H]3CC[C@H]12 | -0.42 (inactive)
34 | CCO[C@H](c1cc(OC)cc([N+](=O)[O-])c1OC)[C@H](C)C=CCC(=O)OC | -0.64 (inactive)
35 | C[C@@H]1CC[C@H]2C(=O)O[C@@H](COc3ccc(C(C)(C)C)cc3)CN2[C@@H]1c1ccc(Br)cc1 | 0.347 (inactive)
36 | C=CC[C@@H]1C=C[C@H](ON=C2[C@H]3CCn4c(=O)n(-c5ccccc5)c(=O)n4[C@H]3[C@H](O)[C@@H]3O[C@H]23)[C@@H](CO)O1 | -2.05 (inactive)
37 | COC(=O)CC=C[C@@H](C)[C@@H]1C=C[C@H](O)[C@@H](CO)O1 | -0.235 (inactive)
38 | C#CCCCON=C1C[C@@H](O)[C@@H](O)[C@@H]2[C@@H]3C(=O)N(CC)C(=O)[C@@H]3CC[C@@H]12 | -0.918 (inactive)
39 | COc1cccc([C@H]2Oc3ccc(OC)cc3C(=NO[C@@H]3O[C@H](COC(C)=O)[C@@H](OC(C)=O)[C@H](OC(C)=O)[C@H]3OC(C)=O)[C@@H]2O)c1 | -5.19 (inactive)
40 | COc1ccc(O[C@H]2C=C[C@@H](c3ccccc3)O[C@@H]2CON=C(C)CCN2CCc3nc(-c4ccccc4)c(-c4ccccc4)cc3C2)cc1 | -1.81 (inactive)
41 | C[C@@H]1NC(=O)[C@@H](C)COC(=O)[C@H](C)NC(=O)[C@@H](C)COC1=O | 0.969 (inactive)
42 | Cn1c(=O)n2n(c1=O)[C@H]1[C@H](O)[C@@H]3O[C@@H]3C(=NOCc3ccccc3)[C@H]1CC2 | -2.35 (inactive)
43 | C[C@@H](ON=C1[C@H]2CCn3c(=O)n(-c4ccccc4)c(=O)n3[C@H]2[C@H](O)[C@@H]2O[C@H]12)c1cn([C@@H]2COC[C@H]2O)nn1 | -2.77 (inactive)
